CHRM1 agonist: human M1 muscarinic receptor agonists, primary screen, Fluo-8 calcium fluorescence, CHO-K1 cells, HTS. Muscarinic acetylcholine receptor M1 (Homo sapiens), P11229. AID 588814, 2011. activation, % at 3 µM. 360,000 compounds, 0.33% hits. CHO-K1 hM1, agonist mode; 0% DMSO, 100% acetylcholine EC100;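 active = activation above the run's mean compound activation plus 3 SD, cut at about 16% in these data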;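 note: peak over basal fluorescence ratio within a 140 s kinetic read after compound addition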
Target sequence (P11229 whole entry, looked up): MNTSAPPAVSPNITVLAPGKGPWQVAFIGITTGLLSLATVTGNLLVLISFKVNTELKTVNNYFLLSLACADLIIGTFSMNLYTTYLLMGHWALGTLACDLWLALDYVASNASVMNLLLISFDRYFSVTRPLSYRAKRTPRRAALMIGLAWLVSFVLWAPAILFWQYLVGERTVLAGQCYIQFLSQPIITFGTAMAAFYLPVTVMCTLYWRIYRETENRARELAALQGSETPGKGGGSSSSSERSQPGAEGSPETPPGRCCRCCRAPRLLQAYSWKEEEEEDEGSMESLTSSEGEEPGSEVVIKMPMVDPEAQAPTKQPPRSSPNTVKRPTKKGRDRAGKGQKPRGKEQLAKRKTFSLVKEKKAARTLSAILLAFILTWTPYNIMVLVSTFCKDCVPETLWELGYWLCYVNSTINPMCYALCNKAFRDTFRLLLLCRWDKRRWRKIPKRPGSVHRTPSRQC
M1 antag: human M1 muscarinic receptor antagonists, primary screen, CHO-K1 cells, Fluo-8 calcium fluorescence, 1536-well; 360,000 compounds, 1.3% hits; AID 588852, 2011; Muscarinic acetylcholine receptor M1 (Homo sapiens), P11229; CHO-K1 hM1, ACh EC80 antagonist; inhibition, % at 3 µM;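 active = percent inhibition above its own plate's cutoff, namely the mean of that plate's compound wells plus 3 SD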;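 note: peak over basal fluorescence ratio during 140 s after agonist addition; 0% = ACh EC80 plus DMSO and 100% = DMSO alone without agonist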
M1 ag parental: counter-screen for M1 agonists: effect in parental CHO-K1 cells | activation, % at 3 µM | AID 602248, 2012 | Fluo-8 calcium fluorescence; scaled to maximal ATP response, vehicle zero | 360,000 compounds, 0.48% hits; in the data active = activation above about 15%;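 note: untransfected CHO-K1 host cells lacking M1 receptor as counterscreen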
CHO-K1 Ca antag: nonselective inhibitor or artifact in parental CHO-K1 cells; ATP-induced calcium, Fluo-8 fluorescence; inhibition, % at 3 µM; 360,000 compounds, 0.6% hits; AID 602250;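 active = inhibition above a per-plate cutoff, the plate's mean sample inhibition plus 3 SD, cut at about 24% in these data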;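 note: 0% = DMSO plus EC80 ATP and 100% = DMSO alone without ATP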
M1 PAM parental: nonselective calcium activators in parental CHO-K1 cells, primary screen, counter-screen for M1 PAM project, cell-based, Fluo-8 calcium fluorescence, full deck, 1536-well; ATP EC20; 0% at ATP EC20, 100% at ATP max; activation, % at 3 µM; 360,000 compounds, 0.02% hits; AID 602247, 2012;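 active = activation above the run cutoff, the mean activation of all test compounds plus 3 SD, cut at about 40% in these data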;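 note: peak over basal fluorescence ratio in a 140 s read after ATP addition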
CHRM1 PAM: human M1 muscarinic receptor positive allosteric modulators, primary screen, CHO-K1 cells, Fluo-8 calcium fluorescence, 1536-well | CHO-K1 hM1, ACh EC20; 0% = ACh EC20, 100% = maximal ACh | Muscarinic acetylcholine receptor M1 (Homo sapiens), P11229 | activation, % at 3 µM | 360,000 compounds, 0.088% hits; in the data active = activation above about 19%, passing the limit was not always enough
* marks the source's active call; other numbers are inactive results. The list is not random: actives were taken first. Their share in the collection is about 2.3%.

SMILES | CHRM1 agonist | M1 antag | M1 ag parental | CHO-K1 Ca antag | M1 PAM parental | CHRM1 PAM
Cc1ccccc1S(=O)(=O)NC(=O)C1(C)CCN1C(=O)c1cccc2ccccc12 (stereo not given) | -3.5 | -13.0 | 0.8 | -8.8 | 21.0 | 5.0
COc1cc(C(=O)NCC(c2cccs2)N2CCOCC2)ccc1OCc1ccccc1 (stereo not given) | -0.6 | 3.1 | 0.7 | 26.6* | -12.3 | 4.0
O=C(CCCN1CCC(c2ccccc2)C1)c1ccc2c(c1)OCCO2 (stereo not given) | -7.6 | 34.8* | 1.8 | -20.1 | 3.1 | -26.3
O=[N+]([O-])c1ccc(Sc2cccc[n+]2[O-])c2nonc12 | 4.8 | 43.8* | 0.2 | 88.0* | -24.9 | -1.5
COc1cc(NC(=O)C/C(C)=N/NC(=O)C(=O)NCCO)c(OC)cc1Cl | -6.6 | -5.7 | -0.5 | 55.2* | -15.4 | 8.0
Cc1ccc(C(=O)CCC(=O)N2CCN(C/C=C/c3ccccc3)CC2)cc1 | 24.2* | -2.6 | 2.4 | -0.2 | 13.5 | -9.3
C=C(C)c1cccc(C(C)(C)NC(=O)N2CCN(C(=O)OCC)CC2)c1 | 2.2 | -0.1 | 0.0 | -3.3 | -6.1 | -1.6
COc1cc(CNCc2ccccn2)ccc1OCc1ccc(Cl)cc1Cl | -4.7 | 22.1 | 0.3 | 25.1* | 3.0 | -5.9
CC(=O)NC(Cc1c[nH]c2ccccc12)C(=O)N1CCN(S(=O)(=O)c2ccccc2)CC1 (stereo not given) | -1.6 | -0.7 | 0.3 | 1.6 | 8.2 | -0.5
CC1CCN(CC(=O)Nc2ccc(S(=O)(=O)N3CCCC(C)C3)cc2)CC1 (stereo not given) | -8.0 | 2.8 | 17.7* | -1.6 | 10.5 | -7.8
Cc1cc(C)c(S(=O)(=O)Nc2ccccc2-c2ccccc2)c(C)c1 | -14.5 | -4.2 | 0.5 | -22.0 | 44.2* | -2.4
O=C(NNC(=S)NC(=O)c1ccccc1[N+](=O)[O-])c1ccccc1[N+](=O)[O-] | -4.4 | -2.2 | 1.0 | -10.8 | 29.2 | 8.9
CCCNC(=O)C1(C)CCCN(C(=O)c2ccc(C)c(F)c2)C1 (stereo not given) | -4.8 | -3.2 | -0.1 | -4.0 | 3.5 | -2.0
O=C(c1ccccc1)c1nn(-c2ccccc2)c(=O)cc1C(F)(F)F | -9.7 | -9.7 | -0.7 | -13.6 | 1.8 | -3.8
COCc1ccc(C(=O)N(C)CC2CCCN(CCc3ccc(Cl)cc3)C2)o1 (stereo not given) | -6.8 | 23.4 | 1.8 | -15.7 | 27.0 | -14.8
CCOC(=O)c1ccc2c(c1)nc(C1CCN(S(=O)(=O)c3cccs3)CC1)n2CC | -4.5 | 15.5 | 15.5* | -5.6 | 3.0 | -22.7
O=C(c1ccc2nc[nH]c2c1)N1CCN(c2ncc(C(F)(F)F)cc2Cl)CC1 | 10.7 | 0.7 | 2.2 | -0.6 | -13.2 | 25.6*
OC(COc1ccc2c(c1)CCC2)CN1CCN(c2ccccc2F)CC1 (stereo not given) | -7.3 | -3.8 | 2.8 | -17.1 | 10.9 | 1.5
COc1ccc(CC(NC(C)=O)C(=O)NC2CCN(C(=O)c3ccccc3F)CC2)cc1 (stereo not given) | -2.9 | -6.3 | 1.2 | -10.6 | 6.6 | 4.2
COc1cc(C(=O)NC(=S)Nc2ccc3c(c2)OCO3)cc(OC)c1OC | -4.1 | -5.8 | 0.9 | -6.3 | 17.6 | 4.5
CCN(CC)CCNC(=O)c1ccc(NC(=O)c2cc(S(=O)(=O)N3CCCCC3)ccc2C)cc1 | -7.6 | 93.5* | 2.2 | -15.6 | 7.7 | -25.6
CCOC(=O)C1CCCN(C(=O)/C(=C/c2ccco2)NC(=O)c2ccccc2)C1 (stereo not given) | 48.2* | 10.7 | 0.3 | -8.1 | 16.7 | -12.1
OCCCCNCc1ccc(OCc2ccccc2Cl)cc1 | -11.2 | 44.4* | 2.1 | -9.4 | 2.4 | -34.6
CCN(C(=O)CSc1nc2ccccc2[nH]1)C1CCS(=O)(=O)C1 (stereo not given) | -8.1 | 13.5 | 0.3 | -16.7 | 25.4 | -10.0
CCN(CC)c1ccc(/C=N/N2CCOCC2)cc1 | -1.6 | -7.6 | 1.2 | -12.9 | 8.3 | 11.4
O=C(COC(=O)/C=C/c1ccccc1)NNC(=O)c1ccccc1F | -1.4 | -5.7 | 2.1 | -5.1 | -7.9 | 4.8
O=C(CN1CCOCC1)Nc1ccccc1Sc1ccc(Cl)cc1 | -7.0 | 22.4* | 4.5 | 8.1 | -10.4 | -14.4
